# Test results from the supplement of paper PMC8728848.
# The entries come from a sample that favours the strongest signals as a whole.
# How the values were obtained:
# Assay in all cases: glycan array binding signal (z-score within array); higher = stronger binding
# Conditions in all cases: glycan notation: IUPAC condensed, linker removed
# [1] = target: Fuc(a1-2)Gal(b1-3)GlcNAc(b1-2)Man(a1-3)[Fuc(a1-2)Gal(b1-3)GlcNAc(b1-2)Man(a1-6)]Man(b1-4)GlcNAc(b1-4)[Fuc(a1-6)]GlcNAc
# Procedure, shortened: (§1)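 Arrays were curated from the Consortium for Functional Glycomics database, 3228 in total, and kept only where the protein sequence was available. Binding is expressed as a within-array Z-score. This score was averaged across arrays of the same protein sequence at different concentrations or buffers and across linkers, and negative values can be read as non-binding.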
# [2] = target: Fuc(a1-2)Gal(b1-4)GlcNAc(b1-2)Man(a1-3)[Fuc(a1-2)Gal(b1-4)GlcNAc(b1-2)Man(a1-6)]Man(b1-4)GlcNAc(b1-4)[Fuc(a1-6)]GlcNAc
# Procedure, shortened: as §1
# [3] = target: Fuc(a1-2)[Gal(a1-3)]Gal(b1-3)GlcNAc(b1-3)GalNAc
# Procedure, shortened: as §1
# [4] = target: Fuc(a1-2)[Gal(a1-3)]Gal(b1-3)GlcNAc(b1-6)GalNAc
# Procedure, shortened: as §1
# [5] = target: Fuc(a1-2)[Gal(a1-3)]Gal(b1-4)GlcNAc(b1-2)Man(a1-3)[Fuc(a1-2)[Gal(a1-3)]Gal(b1-4)GlcNAc(b1-2)Man(a1-6)]Man(b1-4)GlcNAc(b1-4)[Fuc(a1-6)]GlcNAc
# Procedure, shortened: as §1
# [6] = target: Fuc(a1-2)[GalNAc(a1-3)]Gal(b1-3)GlcNAc(b1-3)GalNAc
# Procedure, shortened: as §1
# [7] = target: Fuc(a1-2)[GalNAc(a1-3)]Gal(b1-4)GlcNAc(b1-3)[Fuc(a1-2)[GalNAc(a1-3)]Gal(b1-4)GlcNAc(b1-6)]GalNAc
# Procedure, shortened: as §1
# [8] = target: Fuc(a1-3)[Gal(b1-4)]Glc6S
# Procedure, shortened: as §1
# [9] = target: Fuc(a1-3)[Gal(b1-4)]GlcNAc(b1-3)GalNAc
# Procedure, shortened: as §1
# [10] = target: Fuc(a1-3)[Gal3S(b1-4)]GlcNAc6S
# Procedure, shortened: as §1
# [11] = target: Fuc(a1-3)[GalNAc(b1-4)]GlcNAc
# Procedure, shortened: as §1
# [12] = target: Gal(a1-3)Gal(b1-3)GlcNAc(b1-2)Man
# Procedure, shortened: as §1
# [13] = target: Gal(a1-3)Gal(b1-3)[Fuc(a1-4)]GlcNAc(b1-2)Man(a1-3)[Gal(a1-3)Gal(b1-3)[Fuc(a1-4)]GlcNAc(b1-2)Man(a1-6)]Man(b1-4)GlcNAc(b1-4)GlcNAc
# Procedure, shortened: as §1
# [14] = target: Gal(a1-3)Gal(b1-4)[Fuc(a1-3)]GlcNAc
# Procedure, shortened: as §1
# [15] = target: Gal(a1-4)Gal(b1-4)GlcNAc(b1-2)Man(a1-3)[Gal(a1-4)Gal(b1-4)GlcNAc(b1-2)Man(a1-6)]Man(b1-4)GlcNAc(b1-4)GlcNAc
# Procedure, shortened: as §1
# [16] = target: Gal(b1-3)GlcNAc(a1-3)Gal(b1-4)GlcNAc
# Procedure, shortened: as §1
# [17] = target: Gal(b1-3)GlcNAc(b1-2)[Gal(b1-3)GlcNAc(b1-6)]Man(a1-6)[Gal(b1-3)GlcNAc(b1-2)Man(a1-3)]Man(b1-4)GlcNAc(b1-4)GlcNAc
# Procedure, shortened: as §1
# [18] = target: Gal(b1-3)GlcNAc(b1-3)Gal(b1-4)GlcNAc
# Procedure, shortened: as §1
# [19] = target: Gal(b1-3)GlcNAc(b1-3)Gal(b1-4)[Fuc(a1-3)]GlcNAc
# Procedure, shortened: as §1
# [20] = target: Gal(b1-3)GlcNAc(b1-3)Gal(b1-4)[Fuc(a1-3)]GlcNAc(b1-6)[Gal(b1-3)GlcNAc(b1-3)]Gal(b1-4)Glc
# Procedure, shortened: as §1
# [21] = target: Gal(b1-3)GlcNAc(b1-6)[Gal(b1-3)]GalNAc
# Procedure, shortened: as §1
# [22] = target: Gal(b1-4)GlcNAc(b1-3)Gal(b1-4)Glc
# Procedure, shortened: as §1
# [23] = target: Gal(b1-4)GlcNAc(b1-3)Gal(b1-4)GlcNAc(b1-3)Gal(b1-4)GlcNAc(b1-3)Gal(b1-4)GlcNAc(b1-2)Man(a1-3)[Gal(b1-4)GlcNAc(b1-3)Gal(b1-4)GlcNAc(b1-3)Gal(b1-4)GlcNAc(b1-3)Gal(b1-4)GlcNAc(b1-2)Man(a1-6)]Man(b1-4)GlcNAc(b1-4)[Fuc(a1-6)]GlcNAc
# Procedure, shortened: as §1
# [24] = target: Gal6S(b1-3)GlcNAc
# Procedure, shortened: as §1
# [25] = target: GalNAc(a1-3)GalNAc
# Procedure, shortened: as §1
# [26] = target: Glc(a1-2)Glc(a1-3)Glc(a1-3)Man(a1-2)Man(a1-2)Man(a1-3)[Man(a1-2)Man(a1-3)[Man(a1-2)Man(a1-6)]Man(a1-6)]Man(b1-4)GlcNAc
# Procedure, shortened: as §1
# [27] = target: GlcA(b1-3)GlcNAc(b1-4)GlcA(b1-3)GlcNAc(b1-4)GlcA(b1-3)GlcNAc(b1-4)GlcA(b1-3)GlcNAc(b1-4)GlcA(b1-3)GlcNAc(b1-4)GlcA(b1-3)GlcNAc(b1-4)GlcA(b1-3)GlcNAc(b1-4)GlcA(b1-3)GlcNAc
# Procedure, shortened: as §1
# [28] = target: GlcNAc(a1-3)Gal(b1-4)GlcNAc
# Procedure, shortened: as §1
# [29] = target: GlcNAc(b1-2)Man(a1-3)[GlcNAc(b1-2)Man(a1-6)]Man(b1-4)GlcNAc(b1-4)GlcNAc
# Procedure, shortened: as §1
# [30] = target: GlcNAc(b1-2)Man(a1-3)[Man(a1-3)[Man(a1-6)]Man(a1-6)][GlcNAc(b1-4)]Man(b1-4)GlcNAc(b1-4)GlcNAc
# Procedure, shortened: as §1
binder,measurement,setting,value
Banana lectin (Musa acuminata) (protein) MNGAIKVGAWGGNGGSAFDMGPAYRIISVKIFSGDVVDGVDVTFTYYGKTETRHYGGSGGTPHEIVLQEGEYLVGMAGEVANYHGAVVLGKLGFSTNKKAYGPFGNTGGTPFSLPIAAGKISGFFGRGGKFLDAIGVYLEPLEHHHHHH,glycan array binding signal (z-score),[1],0.041
same,glycan array binding signal (z-score),[2],0.084
same,glycan array binding signal (z-score),[3],-0.22
same,glycan array binding signal (z-score),[4],-0.374
same,glycan array binding signal (z-score),[5],0.595
same,glycan array binding signal (z-score),[6],-0.215
same,glycan array binding signal (z-score),[7],-0.173
same,glycan array binding signal (z-score),[8],-0.211
same,glycan array binding signal (z-score),[9],-0.268
same,glycan array binding signal (z-score),[10],-0.212
same,glycan array binding signal (z-score),[11],-0.132
same,glycan array binding signal (z-score),[12],-0.189
same,glycan array binding signal (z-score),[13],0.245
same,glycan array binding signal (z-score),[14],-0.222
same,glycan array binding signal (z-score),[15],-0.174
same,glycan array binding signal (z-score),[16],3.29
same,glycan array binding signal (z-score),[17],0.504
same,glycan array binding signal (z-score),[18],-0.264
same,glycan array binding signal (z-score),[19],-0.216
same,glycan array binding signal (z-score),[20],-0.216
same,glycan array binding signal (z-score),[21],0.054
same,glycan array binding signal (z-score),[22],-0.22
same,glycan array binding signal (z-score),[23],-0.154
same,glycan array binding signal (z-score),[24],-0.197
same,glycan array binding signal (z-score),[25],-0.213
same,glycan array binding signal (z-score),[26],1.56
same,glycan array binding signal (z-score),[27],-0.99
same,glycan array binding signal (z-score),[28],0.842
same,glycan array binding signal (z-score),[29],0.105
same,glycan array binding signal (z-score),[30],-0.039
